Experimental data: PubChem BioAssay
Inconclusive results are not listed. Active and inactive are the calls of the source.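 Rule for the calls, unless noted: active = binding below the plate cutoff, the plate median minus 3 SD, with a reading above zero; inconclusive = below the plate cutoff but reading exactly zero; inactive = the rest.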

Key:
[1] = rapamycin-like changes in RPL19A-GFP expression – cell-based, S. cerevisiae, multiplex flow cytometry, primary screen (AID 1862; in the data active = percent of DMSO control GFP below about 86%;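 note: lower values mimic rapamycin by blocking the RPL19A rise seen in DMSO cells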); details: S. cerevisiae RPL19A-GFP strain, flow cytometry fluorescence, 3 h; at 10 µM; stronger effect = lower value
[2] = TOR pathway GLN3 branch reporter MEP2-GFP changes – S. cerevisiae, multiplex flow cytometry, primary screen (AID 1867;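 active = GFP response, as percent of the DMSO control, above the screen-wide mean plus 3 SD, about 139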;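 note: median GFP channel fluorescence of barcode-gated MEP2-GFP cells measured by flow cytometry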); details: S. cerevisiae MEP2-GFP strain, 3 h, at 10 µM, stronger effect = higher value, 100% means same as DMSO wells
[3] = TOR pathway RTG branch CIT2 reporter changes – S. cerevisiae, GFP fusion, multiplex flow cytometry, primary screen (AID 1870;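 active = percent response above a set limit, the screen-wide mean plus 3 SD, cut at about 130% in these data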;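 note: barcoded CIT2-GFP strain pooled with four other GFP strains with rapamycin as positive control; median GFP fluorescence per well over plate mean of DMSO wells so 100% = DMSO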); details: S. cerevisiae CIT2-GFP expression, 3 h, at 10 µM, stronger effect = higher value
[4] = TOR pathway LAP4-GFP level changes – S. cerevisiae, multiplex flow cytometry, primary screen (AID 1873;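 active = GFP signal, as percent of the solvent control, above the screen mean plus 3 SD, about 149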); details: S. cerevisiae LAP4-GFP expression, 3 h, at 10 µM, stronger effect = higher value
[5] = reduced mouse 2C T cell binding to pMHC/ICAM-1 vesicles – MLPCN validation set, flow cytometry, LFA-1/ICAM-1 modulator project, pilot screen (AID 2523;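 active = response below a set limit, under 55% cells CD8-positive and vesicle-bound, and CD8 cells' 90th-percentile brightness under 279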;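 for vesicle binding response: mean PE anti-B7-1 fluorescence of CD8+ cells relative to row control; 100% = QL9-loaded vesicles with DMSO vehicle in the same plate row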); details: 2C mouse CD8+ T cells, at 7 µM, stronger effect = lower value; double positive events: measured here: CD8+/vesicle+ event percentage
[6] = molecular target: Integrin beta-1 (Homo sapiens) + Integrin alpha-4 (Homo sapiens) (UniProt P13612+P05556); experiment: alpha4beta1 integrin LIBS antibody binding reduction – U937 cells, HUTS-21 mAb, flow cytometry, validation set, VLA-4 allosteric modulator project, pilot screen (AID 2674;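 active = inhibition above 50%, about 3 SD of the validation set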;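 note: antibody binding induced by the VLA-4 ligand LDV present at three times its Kd; 0% = LDV ligand with antibody and no compound and 100% = antibody without LDV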); details: HUTS-21 LIBS mAb binding, at 6.7 µM, stronger effect = higher value, binding induced by LDV ligand
[7] = calorie-restriction mimetic ROS inhibitors, yeast – validation compound set, pilot screen (AID 2706;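 active = superoxide response below 65% of plate, a cut near 3 SD across the whole screen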;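 note: yeast exposed to compound for one week at 30 degrees C before staining; 100% = mean of all compound wells on the same plate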); details: S. cerevisiae aging, superoxide DHE fluorescence; at 10 µM, stronger effect = lower value
[8] = molecular target: Beta-adrenergic receptor kinase 1 (Homo sapiens) (UniProt P25098); experiment: GRK2 binders displacing RNA aptamer, biochemical, validation, human GRK2, bead flow cytometry (AID 488806;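 active = aptamer binding inhibition above 30%, about 3 SD of noise from non-fluorescent compounds; inactive = inhibition at or below 30%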); details: bead-bound GRK2, FAM-aptamer displacement, at 10 µM, stronger effect = higher value
[9] = molecular target: Beta-2 adrenergic receptor (Homo sapiens) (UniProt P07550); experiment: agonist-induced loss of surface beta2AR – cell-based, FAP fluorogen, flow cytometry, validation set, pilot screen (AID 504459;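 active = percent response above 42, roughly 3 SD of non-fluorescent test compounds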;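 note: agonist-driven loss of surface beta2AR via internalization measured by FAP dye flow cytometry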); details: Am2.2-beta2AR cells, at 10 µM, stronger effect = higher value
[10] = molecular target: AP-2 complex subunit beta (Homo sapiens) (UniProt P63010); experiment: beta-arrestin/AP2 interaction blockers – biochemical, validation set, GST-AP2 beads, flow cytometry, pilot screen (AID 504541;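 active = inhibition above 54%, about 3 SD of non-fluorescent compounds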;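 note: AP2 carries R879A mutation and is captured from E. coli lysate; bead-bound FITC arrestin peptide fluorescence measuring arrestin peptide binding to AP2; 0% = DMSO wells and 100% = excess unlabeled arrestin peptide control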); details: FITC arrestin peptide, at 10 µM, stronger effect = higher value, AP2 beta2 appendage fragment, R879A mutant
[11] = cytosolic pH regulators acting via V-ATPase – S. cerevisiae, pHLuorin, HTS validation (AID 504600; in the data active = response above about 15%;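 note: plate controls were DMSO for no effect and reference compound for full effect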); details: V-ATPase proton transport, at 10 µM, stronger effect = higher value
[12] = system: anti-desmoglein-3 scFv antibody binding to human DSG3; experiment: blockers of pathogenic pemphigus antibody–desmoglein-3 binding – biochemical, validation compound set, bead-based, flow cytometry, pilot screen (AID 588368); details: Protein G beads, DSG3-Fc, scFv-GFP binding, at 10 µM, stronger effect = lower value;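 note: signal is the median channel fluorescence of bead-bound GFP antibody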
[13] = Nile Red efflux blockade in pump-expressing yeast – validation compound set, multiplex, phenotypic, pilot screen (AID 588506;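 active = efflux inhibition above 0.42, the validation set average plus 4 SD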;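 note: Nile Red retained in cells so higher fluorescence means more efflux inhibition; 0 = negative control wells and 1 = enniatin B 25 µM full block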); details: S. cerevisiae pump-expressing triplex, Nile Red efflux flow cytometry; at 10 µM; stronger effect = higher value; the pumps come from Candida albicans
[14] = molecular target: ATP-binding cassette sub-family B member 6 (Homo sapiens) (UniProt Q9NP58); experiment: blockers of ABCB6-driven porphyrin uptake – K562-ABCB6 cells, flow cytometry, validation set, pilot screen (AID 588550;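 active = inhibition above the screen-wide mean plus 3 SD, about 51%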;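 note: 0% = DMSO wells and 100% = benzethonium chloride 70 µM positive control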); details: K562-ABCB6 porphyrin accumulation, 1 h, at 10 µM, stronger effect = higher value
[15] = AML differentiation inducers, ER-HoxA9 marrow cells – cell-based, GFP/MAC1 double positive, flow cytometry, validation set, primary screen (AID 588685;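 active = differentiation response of at least 50%, scaled between solvent and reference control, from cells with both markers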;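 note: compound exposure lasts four days before antibody staining and flow analysis; 0% = DMSO wells and 100% = 5 µM fulvestrant positive control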); details: stronger effect = higher value, normalized: vehicle 0, fulvestrant 100
[16] = yeast AGP1-GFP level changes, GLN3 branch – cell-based, multiplex flow cytometry, S. cerevisiae, primary screen (AID 1887;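 active = GFP signal above the screen-wide mean plus 3 SD, that is over about 124.5% of the solvent control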;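 note: AGP1-GFP fusion strain of S. cerevisiae within a five-strain barcoded multiplex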); details: 3 h, at 10 µM, stronger effect = higher value

Chain of ATP-binding cassette sub-family B member 6 (Homo sapiens) (Q9NP58 whole entry, looked up): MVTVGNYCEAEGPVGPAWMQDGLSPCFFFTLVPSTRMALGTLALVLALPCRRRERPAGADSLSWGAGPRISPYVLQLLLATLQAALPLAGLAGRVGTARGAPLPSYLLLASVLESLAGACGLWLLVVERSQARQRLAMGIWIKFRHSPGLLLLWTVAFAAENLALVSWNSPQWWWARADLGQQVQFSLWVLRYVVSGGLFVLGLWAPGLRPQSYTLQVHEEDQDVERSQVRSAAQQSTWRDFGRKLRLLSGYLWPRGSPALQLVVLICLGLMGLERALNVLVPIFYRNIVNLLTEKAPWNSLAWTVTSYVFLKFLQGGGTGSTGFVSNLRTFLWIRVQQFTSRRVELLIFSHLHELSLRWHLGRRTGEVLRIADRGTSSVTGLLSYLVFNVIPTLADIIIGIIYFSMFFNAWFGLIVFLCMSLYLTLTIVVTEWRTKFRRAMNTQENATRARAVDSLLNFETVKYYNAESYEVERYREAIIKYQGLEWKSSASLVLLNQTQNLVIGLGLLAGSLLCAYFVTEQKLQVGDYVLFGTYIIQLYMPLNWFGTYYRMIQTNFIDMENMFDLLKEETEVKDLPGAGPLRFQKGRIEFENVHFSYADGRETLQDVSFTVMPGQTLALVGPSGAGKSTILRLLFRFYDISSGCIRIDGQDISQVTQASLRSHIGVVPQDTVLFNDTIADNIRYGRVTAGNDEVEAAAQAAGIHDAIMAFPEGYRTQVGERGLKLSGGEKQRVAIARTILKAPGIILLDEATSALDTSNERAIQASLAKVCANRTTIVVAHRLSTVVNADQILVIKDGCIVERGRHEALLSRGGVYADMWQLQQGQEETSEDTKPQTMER
Chain of Beta-adrenergic receptor kinase 1 (Homo sapiens) (P25098 whole entry, looked up): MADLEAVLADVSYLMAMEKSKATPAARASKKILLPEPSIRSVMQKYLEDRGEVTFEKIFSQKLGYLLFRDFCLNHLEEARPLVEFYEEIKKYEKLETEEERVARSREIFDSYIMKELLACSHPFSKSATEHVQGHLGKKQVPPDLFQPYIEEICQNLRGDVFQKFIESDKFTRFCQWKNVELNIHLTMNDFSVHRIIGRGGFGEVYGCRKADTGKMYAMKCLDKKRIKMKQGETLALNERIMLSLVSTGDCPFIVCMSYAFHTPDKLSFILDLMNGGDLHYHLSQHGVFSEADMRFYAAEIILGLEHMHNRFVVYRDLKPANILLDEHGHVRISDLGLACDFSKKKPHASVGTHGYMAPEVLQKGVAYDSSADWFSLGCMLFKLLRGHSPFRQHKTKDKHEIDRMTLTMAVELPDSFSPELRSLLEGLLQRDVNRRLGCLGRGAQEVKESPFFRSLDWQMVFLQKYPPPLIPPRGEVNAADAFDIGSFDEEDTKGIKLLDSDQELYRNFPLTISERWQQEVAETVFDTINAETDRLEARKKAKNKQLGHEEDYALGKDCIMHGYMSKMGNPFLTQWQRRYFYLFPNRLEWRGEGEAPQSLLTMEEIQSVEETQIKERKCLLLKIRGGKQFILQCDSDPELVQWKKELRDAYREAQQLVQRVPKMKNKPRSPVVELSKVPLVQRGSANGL
Chain of Beta-2 adrenergic receptor (Homo sapiens) (P07550 whole entry, looked up): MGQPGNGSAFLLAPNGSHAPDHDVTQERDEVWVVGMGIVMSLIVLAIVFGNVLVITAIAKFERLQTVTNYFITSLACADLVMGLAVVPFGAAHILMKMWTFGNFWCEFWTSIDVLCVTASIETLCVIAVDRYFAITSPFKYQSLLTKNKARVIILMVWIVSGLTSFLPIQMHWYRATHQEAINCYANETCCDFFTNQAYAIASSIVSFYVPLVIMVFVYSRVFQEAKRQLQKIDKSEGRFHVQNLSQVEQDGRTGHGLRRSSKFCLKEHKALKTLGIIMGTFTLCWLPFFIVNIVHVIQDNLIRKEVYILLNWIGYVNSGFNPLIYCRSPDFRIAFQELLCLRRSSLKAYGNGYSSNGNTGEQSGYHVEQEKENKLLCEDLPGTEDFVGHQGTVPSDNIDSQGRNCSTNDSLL
Chain of AP-2 complex subunit beta (Homo sapiens) (P63010 whole entry, looked up, the tested form may be a part, one chain of several): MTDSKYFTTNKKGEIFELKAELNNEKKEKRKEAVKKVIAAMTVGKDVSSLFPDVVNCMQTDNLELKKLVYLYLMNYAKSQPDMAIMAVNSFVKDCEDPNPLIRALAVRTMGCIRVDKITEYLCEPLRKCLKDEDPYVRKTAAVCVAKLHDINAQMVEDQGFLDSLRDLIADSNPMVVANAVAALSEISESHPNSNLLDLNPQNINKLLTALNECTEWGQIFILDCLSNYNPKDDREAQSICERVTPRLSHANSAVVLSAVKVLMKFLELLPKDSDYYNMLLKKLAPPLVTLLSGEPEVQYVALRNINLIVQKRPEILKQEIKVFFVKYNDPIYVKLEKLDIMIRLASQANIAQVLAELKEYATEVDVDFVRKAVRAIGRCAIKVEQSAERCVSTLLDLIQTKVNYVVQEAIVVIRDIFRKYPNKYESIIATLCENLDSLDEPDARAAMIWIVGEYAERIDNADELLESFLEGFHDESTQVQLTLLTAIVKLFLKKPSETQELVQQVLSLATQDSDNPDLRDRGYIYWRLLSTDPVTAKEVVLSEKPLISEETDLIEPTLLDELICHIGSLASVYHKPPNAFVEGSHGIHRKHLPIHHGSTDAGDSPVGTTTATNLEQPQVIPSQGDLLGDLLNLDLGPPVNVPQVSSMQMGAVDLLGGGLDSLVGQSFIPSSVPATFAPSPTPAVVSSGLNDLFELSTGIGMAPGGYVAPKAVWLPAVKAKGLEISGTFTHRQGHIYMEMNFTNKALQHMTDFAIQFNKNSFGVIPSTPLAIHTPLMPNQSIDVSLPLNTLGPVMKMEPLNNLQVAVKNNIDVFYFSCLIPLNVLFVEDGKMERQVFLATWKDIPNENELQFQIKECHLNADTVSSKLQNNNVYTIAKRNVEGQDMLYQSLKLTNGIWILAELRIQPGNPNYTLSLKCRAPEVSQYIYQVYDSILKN
Chain of Integrin beta-1 (Homo sapiens) + Integrin alpha-4 (Homo sapiens) (P05556 whole entry, looked up): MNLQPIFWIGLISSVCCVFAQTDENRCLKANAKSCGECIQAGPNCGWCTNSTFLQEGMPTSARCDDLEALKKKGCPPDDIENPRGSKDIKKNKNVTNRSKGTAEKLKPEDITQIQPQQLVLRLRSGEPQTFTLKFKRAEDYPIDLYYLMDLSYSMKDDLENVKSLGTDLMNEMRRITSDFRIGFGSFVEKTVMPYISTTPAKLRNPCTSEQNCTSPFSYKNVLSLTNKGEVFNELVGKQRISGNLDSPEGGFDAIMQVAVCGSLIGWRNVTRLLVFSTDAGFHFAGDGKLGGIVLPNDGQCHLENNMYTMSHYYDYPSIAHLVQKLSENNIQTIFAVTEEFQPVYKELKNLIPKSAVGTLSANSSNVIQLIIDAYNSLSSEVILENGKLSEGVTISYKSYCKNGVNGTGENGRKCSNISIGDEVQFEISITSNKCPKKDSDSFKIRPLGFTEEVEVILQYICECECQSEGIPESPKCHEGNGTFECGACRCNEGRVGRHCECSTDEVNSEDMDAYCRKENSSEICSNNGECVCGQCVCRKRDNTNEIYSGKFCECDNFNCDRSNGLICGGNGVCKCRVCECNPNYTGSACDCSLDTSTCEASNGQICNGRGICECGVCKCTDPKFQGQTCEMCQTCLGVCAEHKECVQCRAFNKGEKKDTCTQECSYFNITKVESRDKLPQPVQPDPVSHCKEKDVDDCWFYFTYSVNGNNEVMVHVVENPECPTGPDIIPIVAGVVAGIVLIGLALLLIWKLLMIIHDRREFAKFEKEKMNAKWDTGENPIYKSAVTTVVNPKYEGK
Chain of Integrin beta-1 (Homo sapiens) + Integrin alpha-4 (Homo sapiens) (P13612 whole entry, looked up): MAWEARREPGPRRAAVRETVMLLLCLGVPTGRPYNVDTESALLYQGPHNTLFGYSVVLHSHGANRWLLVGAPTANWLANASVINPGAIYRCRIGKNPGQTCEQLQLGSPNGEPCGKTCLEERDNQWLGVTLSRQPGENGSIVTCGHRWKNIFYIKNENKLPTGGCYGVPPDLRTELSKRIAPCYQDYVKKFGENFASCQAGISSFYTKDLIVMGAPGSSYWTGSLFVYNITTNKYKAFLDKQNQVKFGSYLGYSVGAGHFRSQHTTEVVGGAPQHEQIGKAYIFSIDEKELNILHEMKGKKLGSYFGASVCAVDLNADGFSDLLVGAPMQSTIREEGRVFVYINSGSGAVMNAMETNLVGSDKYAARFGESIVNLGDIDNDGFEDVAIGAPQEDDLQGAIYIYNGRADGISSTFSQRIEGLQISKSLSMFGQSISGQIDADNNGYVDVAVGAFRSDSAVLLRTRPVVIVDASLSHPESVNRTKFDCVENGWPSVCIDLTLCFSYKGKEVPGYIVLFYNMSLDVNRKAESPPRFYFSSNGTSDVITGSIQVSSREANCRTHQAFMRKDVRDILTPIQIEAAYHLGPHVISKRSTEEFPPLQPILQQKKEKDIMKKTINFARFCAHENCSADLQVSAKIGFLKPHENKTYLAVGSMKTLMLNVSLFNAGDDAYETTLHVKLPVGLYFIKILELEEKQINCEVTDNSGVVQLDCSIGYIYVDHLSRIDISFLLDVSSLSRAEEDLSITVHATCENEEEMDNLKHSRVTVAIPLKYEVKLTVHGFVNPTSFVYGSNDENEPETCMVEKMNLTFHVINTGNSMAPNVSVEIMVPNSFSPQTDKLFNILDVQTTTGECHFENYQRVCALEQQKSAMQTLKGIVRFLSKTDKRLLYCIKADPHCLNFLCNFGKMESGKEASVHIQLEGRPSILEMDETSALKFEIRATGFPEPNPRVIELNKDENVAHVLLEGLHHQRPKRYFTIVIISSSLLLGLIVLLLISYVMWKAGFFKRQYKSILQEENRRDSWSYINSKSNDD

| SMILES | percent of DMSO control GFP [1] | GFP response vs DMSO [2] | percent response of DMSO control [3] | GFP response vs DMSO [4] | double positive events [5] [%] | vesicle binding response [5] | inhibition [6] | superoxide response (% of plate) [7] | aptamer binding inhibition [8] | response [9] | inhibition [10] | response [11] | binding (% of control) [12] | efflux inhibition (fraction of control) [13] | inhibition [14] | differentiation response [15] | GFP response, % of DMSO [16] |
| --- | --- | --- | --- | --- | --- | --- | --- | --- | --- | --- | --- | --- | --- | --- | --- | --- | --- |
| O=C1OC(=O)C2C1[C@@H]1CC[C@H]2O1 (stereo not given in full) | 96.6% (inactive) | 103% (inactive) | 118% (inactive) | 72.6% (inactive) | 60.8 | 195% (inactive) | -8.09% (inactive) | 94.4% (inactive) | 3% (inactive) | -8.34% (inactive) | -1.78% (inactive) | -0.92% (inactive) | 107% (inactive) | -0.24 (inactive) | 7% (inactive) | -0.82% (inactive) |  |
| Cc1ccc(NCCC(=O)c2ccccc2)cc1Cl | 86.2% (inactive) | 110% (inactive) | 110% (inactive) | 78.7% (inactive) | 63 | 171% (inactive) | 28.8% (inactive) | 99.7% (inactive) | 2% (inactive) | 2.53% (inactive) | -12.3% (inactive) | 2.25% (inactive) | 98% (inactive) | -0.24 (inactive) | 10% (inactive) | -0.82% (inactive) |  |
| COc1cc(C2C(C(=O)c3ccc(C)o3)=C(O)C(=O)N2Cc2cccnc2)ccc1O (stereo not given) | 102% (inactive) | 119% (inactive) | 106% (inactive) | 81.4% (inactive) | 68.3 | 171% (inactive) | 2.58% (inactive) | 110% (inactive) | 2% (inactive) | -8.26% (inactive) | -5.82% (inactive) | 4.05% (inactive) | 99.4% (inactive) | 0.34 (inactive) | 9% (inactive) | -0.82% (inactive) |  |
| CC(NCCC(c1ccccc1)c1ccccc1)c1ccccc1 (stereo not given) | 92.6% (inactive) | 122% (inactive) | 111% (inactive) | 68.8% (inactive) | 64.4 | 167% (inactive) | 6.46% (inactive) | 95.5% (inactive) | -3% (inactive) | 24.3% (inactive) | 0.65% (inactive) | 13.1% (inactive) | 116% (inactive) | 0.19 (inactive) | 9% (inactive) | -0.82% (inactive) |  |
| O=C(CCCCCCCC(=O)c1ccccc1)c1ccccc1 | 98.2% (inactive) |  | 98.6% (inactive) | 105% (inactive) | 62.1 | 189% (inactive) | -5.89% (inactive) | 95.3% (inactive) | 7% (inactive) | 9.71% (inactive) | -3.86% (inactive) | -4.73% (inactive) | 98.9% (inactive) | -0.13 (inactive) | 7% (inactive) | 5.6% (inactive) | 96.9% (inactive) |
